Data published in PubChem BioAssay (NCI).
The panel holds about 79,000 compounds, 15% with a hit somewhere; the sample as a whole holds those more often. Rule as the data show it: active = growth inhibition above about 70%; inactive = the rest.

Columns and labels:
[1] = NCI Yeast Anticancer Drug Screen. Data for the rad50 strain (AID 155);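 also: 0% = growth of vehicle-only cultures of the same strain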; conditions: S. cerevisiae rad50 strain growth inhibition; at 50.0 µM; hits give high values
How it was run: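 A DNA repair-deficient yeast mutant serves as the test organism; compound-induced growth inhibition is calculated against vehicle-treated cells.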

[2] = NCI Yeast Anticancer Drug Screen. Data for the mec2-1 strain (AID 157); conditions: S. cerevisiae mec2-1 strain, at 50.0 µM, hits give high values
How it was run: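 Growth inhibition is read against vehicle-treated controls after compound exposure of the mec2-1 yeast strain, which is defective in DNA damage repair or cell cycle control.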

[3] = NCI Yeast Anticancer Drug Screen. Data for the sgs1 mgt1 strain (AID 161);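 also: 0% = growth of cultures given vehicle only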; conditions: S. cerevisiae sgs1 mgt1 strain, at 50.0 µM, hits give high values
How it was run: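 Growth of a repair-deficient yeast mutant was monitored after compound treatment and expressed as inhibition relative to vehicle-treated cultures.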

[4] = NCI Yeast Anticancer Drug Screen. Data for the cln2 rad14 strain (AID 165);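 also: 0% = growth equal to vehicle treated cultures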; conditions: S. cerevisiae cln2 rad14 strain, at 50.0 µM, hits give high values
How it was run: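 Growth inhibition, relative to vehicle-treated controls, is the read-out. The test organism is a yeast strain with defined genetic alterations, cln2 rad14.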

[5] = NCI Yeast Anticancer Drug Screen. Data for the bub3 strain (AID 167); conditions: S. cerevisiae bub3 mutant strain, at 50.0 µM, hits give high values
How it was run: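 Inhibition values come from growth of compound-treated mutant yeast normalised to vehicle-treated controls.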

[6] = NCI Yeast Anticancer Drug Screen. Data for the mlh1 rad18 strain (AID 175); conditions: S. cerevisiae mlh1 rad18 strain growth inhibition; at 50.0 µM; hits give high values
How it was run: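 Cells of a genetically altered yeast strain, deficient in DNA damage repair, were treated with compound. Their growth was then compared with that of vehicle-treated cultures to give inhibition.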

Measured: growth inhibition

CC(=O)NC1CCCCC1C1CCC([N+](=O)[O-])CC1 (stereo unspecified)
inactive: [1] 12.6% | [2] -1.75% | [3] -12.5% | [4] 12.7% | [5] 6.9% | [6] 6.05%

COc1ccc(/C=N/Nc2nc3ccccc3s2)cc1
inactive: [1] 7.9% | [2] -3.15% | [3] -3.15% | [4] -41.4% | [5] 1% | [6] 25.6%

Cc1ccc(S(=O)(=O)N2CCC(C(=O)N3CCCC3)(c3cccc(C)c3)CC2)cc1
inactive: [1] -55.5% | [2] -35.4% | [3] -46.4% | [4] 0.1% | [5] -38.5% | [6] -43.1%

CCN(CC)c1ccc(/C=C\c2c(C)cnc3ccccc23)cc1
inactive: [1] 8.85% | [2] 10% | [3] 17.9% | [4] -24.4% | [5] 34.6% | [6] -9.45%

CCCCCCC(=O)/C=C/c1cccc(OCc2ccccc2)c1
inactive: [1] 32% | [2] 3.8% | [3] 13.3% | [4] 13.6% | [5] 18.4% | [6] 13.7%

CN/C=C(/OCc1ccccc1)c1ccc(O)c(O)c1
inactive: [1] 2.2% | [2] 0.9% | [3] 3.05% | [4] -6% | [5] -19.7% | [6] 19.2%

CCC(C(=O)O)c1ccc(OCc2ccccc2)cc1 (stereo unspecified)
inactive: [1] 15.7% | [2] 2% | [3] -10.2% | [4] 18.7% | [5] 8.05% | [6] -2.95%

Cc1cc(Cl)c2c(C)ccc(C)c2n1
inactive: [1] -4.25% | [2] -31.9% | [3] 9.85% | [4] 5.7% | [5] 4% | [6] 8.95%

Cc1ccc(N=Nc2c(C)nn(-c3ccccc3)c2C)c(Br)c1
inactive: [1] 26.6% | [2] 10.8% | [3] 47.5% | [4] 4.1% | [5] 18.9% | [6] 38.6%

Cc1ccc(-c2c(N)nc(NC#N)nc2CCC(=O)Nc2ccccc2[N+](=O)[O-])cc1
inactive: [1] 1.9% | [2] 1.35% | [3] -14.6% | [4] 5.5% | [5] 3.7% | [6] 5.4%

CC(C)c1ccc(/C=N\N(C)C)cc1
inactive: [1] 2.3% | [2] 2.05% | [3] -13.8% | [4] -5.6% | [5] -2.9% | [6] -1.75%

CC1(C=O)CCCC2(C)[C@@H]1CCC13CC(CO)C(CC[C@H]12)C3 (stereo partly specified)
inactive: [1] 19.4% | [2] 5.7% | [3] 10.8% | [4] 16.6% | [5] 14.1% | [6] 18.6%

O=C1CCc2c(Cl)sc(Cl)c21
inactive: [1] 20.1% | [2] 5.5% | [3] 13.8% | [4] -32.2% | [5] 4.1% | [6] 9.95%

O=C(N=C1C(=O)C2(CCCCC2)C2(N=C(c3ccccc3)OC2=O)C12CCCCC2)c1ccccc1 (stereo unspecified)
inactive: [1] 11.8% | [2] 8.75% | [3] 9.35% | [4] -5.05% | [5] -2.35% | [6] 14.5%

Cc1cc(-c2ccccc2)nc(Nc2cc3ccccc3[nH]2)n1
inactive: [1] -8.6% | [2] 13.2% | [3] -17.6% | [4] 0.05% | [5] -4.25% | [6] 0.4%

COc1cc(OC)c2cnc(Cl)cc2c1
inactive: [1] 15.4% | [2] -9.1% | [3] -5.35% | [4] -41.4% | [5] -2.85% | [6] 6.6%

CN(C)CCC(O)c1ccccc1 (stereo unspecified)
inactive: [1] 7.2% | [2] -1.25% | [3] 2.2% | [4] -20.5% | [5] -6.2% | [6] -22.6%

CSC1C(OC(=O)c2ccccc2)C(COC(=O)c2ccccc2)OC1n1cnc2ncnc(NC(=O)c3ccccc3)c21 (stereo unspecified)
inactive: [1] 45.4% | [2] 20.4% | [3] 34.6% | [4] 29.4% | [5] 6.45% | [6] 38.8%

O=[N+]([O-])c1cc(/C=N/NS(=O)(=O)c2ccc(F)cc2)c(O)c([N+](=O)[O-])c1
inactive: [1] 10.2% | [2] -11.2% | [3] -14.6% | [4] 3.65% | [5] 0.35% | [6] 9%

COc1cccc(N=NN2CCCC2)c1
inactive: [1] 16.2% | [2] 14.2% | [3] 17.8% | [4] 20.1% | [5] 7.15% | [6] 23.4%

CCCC(=O)OCC1OC2OC(C)(C)OC2C2OC(C)(C)OC12 (stereo unspecified)
inactive: [1] -4.45% | [2] -2.55% | [3] 10.8% | [4] 8.55% | [5] 15.8% | [6] -6.25%

O=C1N(CC2CO2)CCN1CC1CO1 (stereo unspecified)
inactive: [1] -22.4% | [2] -10.2% | [3] -5.3% | [4] -5.15% | [5] -20.4% | [6] -76%

CCC(=O)OCCSCCOC(=O)CC
inactive: [1] 5.65% | [2] 5.65% | [3] -6.4% | [4] -10.3% | [5] -4.4% | [6] -15.8%

NC(=O)Cc1nc(O)cc(=O)[nH]1
inactive: [1] -8.45% | [2] -9.1% | [3] -8.3% | [4] -13.1% | [5] -1.9% | [6] -2.15%

COc1ccc(/C=N/Nc2nc3ccccc3c(=O)n2-c2ccccc2)cc1
inactive: [1] -56.3% | [2] -17.8% | [3] -38.6% | [4] -29.2% | [5] -11% | [6] -42%

COc1cc(C2c3cc4c(cc3OC(N3CCNCC3)C2C)OCO4)cc(OC)c1OC (stereo unspecified)
inactive: [1] -17.5% | [2] -42.8% | [3] -27.8% | [4] -22.7% | [5] -3.6% | [6] -27.5%

Nc1nc(=S)c2[nH]cnc2[nH]1
inactive: [1] -19.6% | [2] -4.95% | [3] -21.4% | [4] -91.7% | [5] 9.55% | [6] -125%

Nc1nc(N)nc(-c2cc(Br)ccc2N)n1
inactive: [1] 51.6% | [2] -0.3% | [3] 12.4% | [4] 19.1% | [5] 30.4% | [6] 7.5%

CCc1nc2c(N)ncnc2o1
inactive: [1] -1.45% | [2] -1.5% | [3] -3.3% | [4] -37.3% | [5] -19.8% | [6] 11.4%

O=C(Nc1cccc([N+](=O)[O-])c1)OCC#CCOC(=O)Nc1cccc([N+](=O)[O-])c1
inactive: [1] 3.8% | [2] 7.5% | [3] 13.7% | [4] 11.8% | [5] 9.95% | [6] 16.1%

O=S(=O)(O)c1ccc(N/N=C/c2ccccc2)cc1
inactive: [1] -9.45% | [2] 12.7% | [3] 12.1% | [4] 5.3% | [5] -10.2% | [6] 14.3%

Cc1ccc(S(=O)(=O)OCCN(CCO)c2cn(C(c3ccccc3)(c3ccccc3)c3ccccc3)c(=O)n(C(c3ccccc3)(c3ccccc3)c3ccccc3)c2=O)cc1
inactive: [1] -2.1% | [2] 17.8% | [3] 3.7% | [4] -6.8% | [5] -4.3% | [6] 24.3%

CS(=O)(=O)Oc1ccc2cc(Br)ccc2c1
inactive: [1] 13.6% | [2] -5.35% | [3] -0.3% | [4] 4.25% | [5] 31.4% | [6] 9.75%

CS(=O)(=O)OCCCCCCCCCOS(C)(=O)=O
inactive: [1] -10.9% | [2] -26.1% | [3] -3.6% | [4] -0.05% | [5] -18.8% | [6] -12.3%

CCCCCCC(=O)CC(SCCS)c1ccc(Cl)c(Cl)c1 (stereo unspecified)
inactive: [1] 4.65% | [2] 16.2% | [3] -4.3% | [4] 5.8% | [5] -1.4% | [6] 6.3%

O=C(OCc1ccccc1)C1(N2CN(C3(C(=O)OCc4ccccc4)CCCC3)CN(C3(C(=O)OCc4ccccc4)CCCC3)C2)CCCC1
inactive: [1] -8.05% | [2] -5.7% | [3] 2.25% | [4] 16.9% | [5] 13.5% | [6] 2.15%

CCCCCCCCOC(=O)CO
inactive: [1] 23.8% | [2] -30.1% | [3] 17.8% | [4] 5.35% | [5] 3.1% | [6] 12.3%

COc1cccc(Oc2ccc(C)cc2)c1
inactive: [1] 17.2% | [2] -12.8% | [3] -18.6% | [4] -19.1% | [5] 8.95% | [6] -21.9%

[N-]=[N+]=Nc1ccc(S(=O)(=O)Oc2cc(OS(=O)(=O)c3ccc(N=[N+]=[N-])cc3)cc(OS(=O)(=O)c3ccc(N=[N+]=[N-])cc3)c2)cc1
inactive: [1] 4% | [2] 16.1% | [3] 10.6% | [4] 8% | [5] -5.9% | [6] 14.1%

Cc1ccc(Cl)cc1NC(=O)Oc1ccc(Cl)cc1C
inactive: [1] 23.2% | [2] 9.1% | [3] -7.8% | [4] 8.8% | [5] 15.7% | [6] 3.25%

CSC(=NCc1ccccc1)Nc1c(C)cccc1C
inactive: [1] 13.4% | [2] 4.45% | [3] 6.75% | [4] 8.1% | [5] 28.1% | [6] 17.1%
